Our source for the inhibition values is PubChem BioAssay AID588832 (Broad Institute, 2011).

The campaign covered roughly 8,000 compounds. Fewer than 10 were called active. Not all results are given here. Values without a mark were called inactive. The rule behind the calls is not given here.

The assay deals with hedgehog, isoform A (Drosophila melanogaster). As to the kind of experiment: Hh protein inhibition, biochemical readout – plate reader, single concentration, primary screen (AID 588832).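 Note: 0% = neutral control wells and 100% = positive control wells.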 The note with it: Biochemical plate reader assay, at 30.3 µM, hits give high values.
As a reminder, the inhibition is the change of the read-out against control, counted positive when it falls. Regarding `COc1ccc(Cc2nc(-c3ccc(Br)o3)no2)cc1OC`, the inhibition was 33.3%.

For `COC(=O)C1=C(C)Nc2ccc(C)cc2S1`, the inhibition is 0%.

For the compound `Cn1c(C(=O)NCCN2CCc3ccccc3C2)cc2c(=O)n(C)c3ccccc3c21`, the inhibition is 20.8%.

As to `COc1ccc(S(=O)(=O)NCc2ccc3c(c2)cc(C)n3C)cc1`, the inhibition is 62.3% (active).

For the compound `CCOC(=O)C(C)n1cnc2c(nnn2-c2ccc(F)cc2)c1=O` (configuration not stated), the inhibition is 7.02%.

For the compound `O=C(Cc1cc(=O)[nH]c(=O)[nH]1)NCCN1CCOCC1`, the inhibition was 9.62%.

For the compound `COc1ccccc1CNC(=O)[C@H](Cc1c[nH]c2ccccc12)NC(=O)[C@@H]1Cc2ccccc2CN1`, the inhibition was 3.6%.

For `CC(C)(C)C(=O)NCCc1nc2ccccc2n1CC(=O)c1ccc(Cl)cc1`, the inhibition was 0%.

In the case of `CN(C)C(=O)c1nnc(Cc2ccc(Cl)cc2)o1`, the inhibition was 12.9%.

In the case of `COc1cc(OC)c(NS(=O)(=O)c2coc(C(N)=O)c2)cc1Cl`, the inhibition is 25%.

Regarding `Cc1ccc(S(=O)(=O)Nc2ccccc2C(=O)Nc2sccc2C(=O)NN(C)C)cc1`, the inhibition was 7.69%.

Take `O=C(CN1CCOc2ccccc21)NC1CCCCCCC1`: the inhibition is 25%.

Turning to `CC(=O)c1ccc(N2CCN(C(=O)c3ccc(NC4=NC5CS(=O)(=O)CC5S4)cc3)CC2)cc1` (configuration not stated), the inhibition was 3.39%.

As for `CC(CCc1ccccc1)NC(=O)C1CCN(C(=O)c2sccc2-n2cccc2)CC1` (configuration not stated), the inhibition was 3.57%.

For `COc1cccc(C2c3[nH]c4ccccc4c3C[C@H]3C(=O)N(c4ccccc4C(=O)N4CCCC4C(=O)O)C(=O)N23)c1` (some centres not stated), the inhibition is -3.51%.

Take `CC(C)OC(=O)c1nnc(Cc2ccc(Cl)cc2)o1`: the inhibition was 20%.

For `O=C(COc1ccc2c(c1)oc(=O)c1ccccc12)N[C@@H](Cc1ccccc1)C(=O)O`, the inhibition is 0%.

For `O=C(CSc1nc2c(c(=O)n1-c1ccccc1)SCC2)N1CCN(c2ccccc2)CC1`, the inhibition was 5.23%.

For `Cc1c(S(=O)(=O)Nc2cc(Cl)ccc2Cl)c(=O)n(C)c(=O)n1C`, the inhibition was 5.23%.

As for `Cc1ccc(NC(=S)NCc2ccc3[nH]c4c(c3c2)CCCC4)cc1`, the inhibition was 4.39%.

Take `O=C(Cn1cc2c(n1)CCCC2)NCCCN1CCN(Cc2ccccc2)CC1`: the inhibition was 4.17%.

Turning to `COc1ccccc1C1C(C(N)=O)=C(C)Nc2nc(-c3ccc(Cl)cc3)nn21` (configuration not stated), the inhibition was 19.2%.

Take `CCOc1ccc(NC(=O)c2cccc(NC3=NC4CS(=O)(=O)CC4S3)c2)cc1` (configuration not stated): the inhibition was 5.12%.

For the compound `CCOC(=O)N1CCc2c(sc(NC(=O)c3ccc(S(=O)(=O)N4CCCC4)cc3)c2C#N)C1`, the inhibition is 0%.

Regarding `Cn1cc(S(=O)(=O)N2CCc3ccccc32)cc1C(=O)NC1CCCCC1`, the inhibition is 10.2%.

For `CCCCCCc1cc2cc(/C(N)=N/NC(=O)c3ccncc3)c(=O)oc2cc1O`, the inhibition was 10.7%.

With `CCCNC(=O)C1=C(C)C(=O)OC12CCC(C)CC2` (configuration not stated), the inhibition is 9.55%.

With `CC1(C)Cc2c(C#N)c(NC3CCCCC3)nc(-c3ccco3)c2CO1`, the inhibition was 3.64%.

Regarding `CC1CCCN(C(c2ccccc2)c2sc3ncnn3c2O)C1` (configuration not stated), the inhibition was 5.06%.

On to `COc1ccc(-c2cc(=O)oc3cc(OC(C)C(=O)NCc4ccccn4)ccc23)cc1` (configuration not stated), for which the inhibition was 7.02%.

With `COc1ccc2[nH]c3c(c2c1)CCN1C(=O)N([C@@H](C)C(=O)NCc2ccc(C)cc2)C(=O)[C@]31C`, the inhibition was 0%.

As for `Nc1nc2n(n1)C(c1cccc(Br)c1)CC(c1ccc(F)cc1)N2` (configuration not stated), the inhibition was 23.4%.

Regarding `Cc1ccc(NC(=O)C2CCCN(S(=O)(=O)c3ccc4[nH]c(=O)ccc4c3)C2)cc1C` (configuration not stated), the inhibition is 0%.

Take `Nc1nonc1-n1nnc(C(=O)N/N=C/c2ccc(O)cc2)c1CN1CCCCCC1`: the inhibition was -1.79%.

For the compound `Cc1ccc(C(=O)NCCSc2c(C)[nH]c3ccccc23)cc1[N+](=O)[O-]`, the inhibition was 3.51%.

For the compound `CSC1=NCCN1C(=O)c1ccc(S(=O)(=O)N2CCCC2)cc1`, the inhibition was -1.85%.

For the compound `Cc1ccc(CNC(=O)[C@@H](NC(=O)C2CCN(C(=O)[C@@H]3CCCN3)CC2)C(C)C)cc1`, the inhibition is 8.17%.

Regarding `COc1ccccc1NS(=O)(=O)c1cc2c(cc1C)NC(=O)CO2`, the inhibition is 9.62%.

In the case of `Cc1ccc2c(c1)N(C(=O)CCC(=O)NCCCN1CCOCC1)CC(C)O2` (configuration not stated), the inhibition was 7.08%.

`CC(=O)c1ccc(NC(=O)CCS(=O)(=O)c2ccc3c(c2)n(C)c(=O)c(=O)n3C)cc1`: the inhibition is 1.81%.

`COc1ccccc1C(=O)OCn1nnc2ccccc2c1=O`: the inhibition was -5%.

For the compound `O=C(O)c1cccc(N2C(=O)C3CC=C(Cl)CC3C2=O)c1` (configuration not stated), the inhibition is 14.9%.

Take `O=c1c(Cc2ccccc2O)c(O)nc2n1CCCS2`: the inhibition is 3.39%.

`COc1ccc(CN2CCN(C(=O)Cn3ncn4cccc4c3=O)CC2)c(OC)c1OC`: the inhibition was 2.17%.

Consider `CCOc1ccc(CC(=O)NCc2ccc3c(c2)cc(C)n3C)cc1`, for which the inhibition was 3.85%.

For the compound `COc1ccc(N2CCN(C(=O)c3ccc(CS(=O)(=O)c4ccccc4C)o3)CC2)cc1`, the inhibition is 7.34%.

With `CCCCC(NC(C)=O)c1nc2ccccc2[nH]1` (configuration not stated), the inhibition was 5.42%.

`O=C(Cn1ncc2c1-c1ccccc1OC2)Nc1ccc(S(=O)(=O)N2CCCCC2)cc1`: the inhibition was 6.96%.

For `COc1cc2c(cc1OC)CN(C(=O)c1ccc3[nH]c(C)c(C)c3c1)CC2`, the inhibition is 8.74%.

Take `Cc1c(C(=O)NNc2cc(=O)n(C)c(=O)n2C)cccc1[N+](=O)[O-]`: the inhibition was 1.72%.

For the compound `COCCNC(=O)CS(=O)Cc1nc(-c2ccc(Cl)cc2)oc1C` (configuration not stated), the inhibition is -2.73%.

For `CCOc1ccc(C(=O)c2cnc3ccccc3c2N2CCN(CC)CC2)cc1`, the inhibition was 20%.

Consider `O=C(Nc1ccccc1)N1CCC(n2c(=O)[nH]c3ccccc32)CC1`, for which the inhibition is 11.9%.

Consider `Cc1nc2sc(C(c3ccccc3)N3CCN(C)CC3)c(O)n2n1` (configuration not stated), for which the inhibition was 14.5%.

On to `CCOc1ccc(NC(=O)CSc2nc3ccccc3nc2N2CCOCC2)cc1`, for which the inhibition was 7.08%.

As for `CCOc1ccc(-c2nc(CS(=O)(=O)CC(=O)NCc3ccc(F)cc3)c(C)o2)cc1`, the inhibition was 3.57%.

Consider `COCCn1c(SCC(=O)N2CCCc3ccccc32)nc2c(c1=O)SC(C)C2` (configuration not stated), for which the inhibition is 5.36%.

Consider `CC1(C2CCC3(C)OC3C2)CO1` (configuration not stated), for which the inhibition was 7.18%.

As to `Cc1[nH]c2ccccc2c1SCC(=O)N1CCCc2ccccc21`, the inhibition is 1.79%.

In the case of `Cc1ccc(S(=O)(=O)NCc2ccc3[nH]c(C)cc3c2)cc1`, the inhibition is 3.57%.

Consider `COc1ccc(N(C(=O)c2ccncc2)S(=O)(=O)c2ccc(OC)c(OC)c2)cc1`, for which the inhibition is 11.1%.

With `O=C(NCCN1CCCC1)c1ccc2c(c1)N(Cc1ccc(F)cc1)C(=O)c1ccccc1S2=O` (configuration not stated), the inhibition is 0.909%.

On to `CCOCCn1c(SCc2ccc(F)cc2)nc2c1c(=O)[nH]c(=O)n2C`, for which the inhibition is -3.67%.

Consider `COc1c(O)c(O)c2oc(-c3ccccc3)cc(=O)c2c1OC`, for which the inhibition was 6.79%.

For `Cn1c(=O)c2c(SCc3ccccn3)nc(CC(C)(C)C)nc2n(C)c1=O`, the inhibition was 4.58%.

In the case of `Cc1ccc(S(=O)(=O)Nc2ccc(O)c3ncccc23)cc1`, the inhibition was 64.4% (active).

Consider `CCOC(=O)N1CCN(C(=O)c2ccc3c(c2)N(Cc2ccc(F)cc2)CCS3)CC1`, for which the inhibition was 3.51%.

As to `COc1ccc(NC(=O)c2cc(S(=O)(=O)N3CCc4ccccc43)cn2C)cc1`, the inhibition was -3.51%.

On to `Cc1csc2ncc(C(=O)NC(C)c3ccccc3)c(=O)n12` (configuration not stated), for which the inhibition was 7.24%.

Consider `CCSc1nnc2c(n1)OC(c1ccc(C(=O)O)cc1)N(C(C)=O)c1ccccc1-2` (configuration not stated), for which the inhibition was 0.848%.

Take `COc1ccc(NC(=O)NCCCN2CCN(c3cc(C)ccc3C)CC2)cc1`: the inhibition is 3.64%.

With `C=CCn1cc(C(=O)NCCCOC)c(=O)c2cc(S(=O)(=O)N3CCC(C)CC3)ccc21`, the inhibition is 25%.

For the compound `CCc1ccccc1NC(=O)c1cc(S(=O)(=O)N2CCc3ccccc32)cn1C`, the inhibition was 5.06%.

On to `Cc1cc(C)n2nc(S(=O)(=O)N(C)c3ccccc3)nc2n1`, for which the inhibition was 6.52%.

In the case of `CCCn1c(CN2CCCCC2C)nc2c1c(=O)n(C)c(=O)n2C` (configuration not stated), the inhibition is 3.57%.

As to `CCc1ccc(NC(=O)CSc2nnc(Cn3c(=O)sc4ccccc43)n2C)cc1`, the inhibition was 16.7%.

With `COc1ccc(CNS(=O)(=O)c2cc3c(cc2Cl)NC(=O)CO3)cc1`, the inhibition is 7.24%.

Regarding `COC(=O)C(N)CCCCN` (configuration not stated), the inhibition is 3.45%.

As for `O=c1ccc2cc(S(=O)(=O)N3CCN(c4ccccc4F)CC3)ccc2[nH]1`, the inhibition is -3.85%.

As to `O=c1c2nnn(-c3ccccc3)c2ncn1C/C=C/c1ccccc1`, the inhibition is 6.96%.

Take `O=C(C1COc2ccccc2O1)N1CCn2c(nc3ccccc32)C1` (configuration not stated): the inhibition was 4.17%.

With `CCOC(=O)Cn1c(=O)n(Cc2ccco2)c(=O)c2ccc(C(=O)NC3CCCC3)cc21`, the inhibition is -13%.

Turning to `COc1ccc(Nc2nc(N)nc(CN3CCc4ccccc4C3)n2)cc1`, the inhibition is 5%.

Consider `Cc1cc2c(cc1S(=O)(=O)N1CCCCC1)OCC(=O)N2`, for which the inhibition was 10.9%.

For the compound `CCC1=Nc2cc(C(=O)O)ccc2Sc2ccccc21`, the inhibition is 1.79%.

`O=C(CCC(=O)N1CCOc2ccccc21)Nc1ccccc1Br`: the inhibition was 6.78%.

As to `CC(C)COC(=O)C1C2C=CC3(CN(C4CCCC4)C(=O)C13)O2` (configuration not stated), the inhibition is 8.33%.

For `CC(NC(=O)c1ccc(NC2=NC3CS(=O)(=O)CC3S2)cc1)c1ccccc1` (configuration not stated), the inhibition is 5.06%.

Regarding `O=C(COc1ccc2c(-c3ccccc3)cc(=O)oc2c1)N1C[C@H]2C[C@@H](C1)c1cccc(=O)n1C2`, the inhibition is 1.72%.

As to `CCOc1ccc(C2CC(c3cccc(OC)c3)n3nc(N)nc3N2)cc1` (configuration not stated), the inhibition is 15%.

Regarding `CCCCNC(=S)NCc1ccc2[nH]c(C)cc2c1`, the inhibition was -0.909%.

As for `Cc1cc2cc(CNS(=O)(=O)c3ccccc3)ccc2n1C`, the inhibition was 7.14%.
